# Reference: paper PMC5540273 (PLoS ONE, 2017)
# Experiments:
# Conditions in all cases: concentration: 1 μM, replicates: in singlicate; n = 1
# [1] = tested on: T1, RSK2(Kin.Dom.1-N-terminal)
# T1 construct: gene RPS6KA3
# [2] = tested on: T2, RSK2(Kin.Dom.2-C-terminal)
# T2 construct: gene RPS6KA3
# [3] = tested on: T3, RSK3(Kin.Dom.1-N-terminal)
# T3 construct: gene RPS6KA2
# [4] = tested on: T4, RSK3(Kin.Dom.2-C-terminal)
# T4 construct: gene RPS6KA2
# [5] = tested on: T5, RSK4(Kin.Dom.1-N-terminal)
# T5 construct: gene RPS6KA6
# [6] = tested on: T6, RSK4(Kin.Dom.2-C-terminal)
# T6 construct: gene RPS6KA6
# S6K1 = tested on: S6K1
# SBK1 = tested on: SBK1
# SGK2 = tested on: SGK2
# SGK3 = tested on: SGK3
# SGK = tested on: SGK
# SIK2 = tested on: SIK2
# SIK = tested on: SIK
# SLK = tested on: SLK
# SNARK = tested on: T7, SNARK
# T7 construct: gene NUAK2
# SNRK = tested on: SNRK
# SRC = tested on: SRC
# SRMS = tested on: SRMS
# SRPK1 = tested on: SRPK1
# SRPK2 = tested on: SRPK2
# 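Note: KINOMEscan kinase panel screen.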
Structure (SMILES),%Inh [1],%Inh [2],%Inh [3],%Inh [4],%Inh [5],%Inh [6],%Inh (S6K1),%Inh (SBK1),%Inh (SGK2),%Inh (SGK3),%Inh (SGK),%Inh (SIK2),%Inh (SIK),%Inh (SLK),%Inh (SNARK),%Inh (SNRK),%Inh (SRC),%Inh (SRMS),%Inh (SRPK1),%Inh (SRPK2)
NS(=O)(=O)c1cccc(-c2ccc3nccc(-c4cccc(S(N)(=O)=O)c4)c3c2)c1 [GW867253],31%,56%,0%,11%,12%,30%,16%,0%,0%,0%,9%,1%,0%,0%,0%,0%,0%,27%,0%,0%
Cc1cccc(-c2nc(-c3ccc(S(C)(=O)=O)cc3)sc2-c2ccncc2)c1,0%,25%,0%,4%,30%,15%,12%,1%,0%,12%,0%,0%,12%,26%,2%,17%,8%,0%,15%,0%
COc1ccc(Nc2nccc(N3CCC(NC(=O)Nc4cccc(C(C)=O)c4)C3)n2)cc1 (stereo not drawn) [GSK1379731],0%,0%,1%,0%,0%,2%,9%,20%,0%,0%,0%,0%,0%,0%,0%,0%,0%,0%,6%,0%
COc1ccc(CNC(=O)NC2CCN(c3ccnc(Nc4ccc(OC)cc4)n3)C2)cc1 (stereo not drawn) [GSK1379727],7%,0%,0%,0%,0%,21%,2%,3%,0%,0%,25%,0%,1%,0%,0%,0%,0%,5%,43%,35%
O=C(c1ccc(-c2cc(-c3c[nH]nc3-c3ccccn3)ccn2)cc1)N1CCOCC1 [GW812171],31%,0%,0%,0%,9%,24%,13%,0%,0%,16%,2%,0%,0%,0%,16%,10%,1%,28%,0%,0%
Cc1nnc(-c2ccc(C)c(-c3ccc(C(=O)Nc4ccc(NS(C)(=O)=O)cc4)cc3)c2)o1 [GW702865],0%,0%,0%,0%,0%,0%,0%,0%,0%,4%,2%,0%,0%,0%,1%,0%,0%,2%,23%,34%
COc1cc2c(cc1OCCN1CCN(C)CC1)ncc1c3ccc(C#N)cc3[nH]c21,61%,42%,33%,47%,67%,44%,53%,72%,43%,19%,78%,88%,17%,34%,97.1%,27%,0%,0%,7%,0%
Nc1nccc(-c2c(-c3ccc(F)cc3)ncn2C2CCN(CC(F)(F)F)CC2)n1 [SB-236560],14%,35%,13%,35%,0%,56%,0%,0%,0%,3%,25%,0%,0%,0%,0%,16%,0%,0%,19%,41%
COc1cc2ncn(-c3cc(OCc4sccc4Cl)c(C(N)=O)s3)c2cc1OC [GSK448459],30%,21%,10%,0%,14%,20%,3%,4%,0%,0%,0%,13%,8%,99%,80%,0%,0%,0%,88%,0%
Cc1c2ccc(N(C)c3ccnc(Nc4cccc(S(N)(=O)=O)c4)n3)cc2nn1Cc1ccccc1.Cl.Cl [GW787226],18%,0%,0%,0%,6%,0%,65%,0%,0%,0%,0%,42%,72%,66%,0%,0%,94.7%,67%,7%,0%
O=C1NC(=O)C(N2CCc3ccccc32)=C1c1cccc(Cl)c1 [SB-408010],0%,0%,10%,21%,35%,11%,0%,5%,0%,0%,0%,0%,12%,26%,2%,0%,10%,0%,14%,9%
c1ccc(-c2n[nH]cc2-c2ccnc3ccccc23)nc1 [GW271431],0%,0%,0%,0%,0%,48%,1%,9%,6%,10%,0%,9%,8%,16%,0%,0%,7%,0%,25%,0%
Cn1ccc2ncnc(Oc3ccc(NC(=O)Nc4ccncc4)c(Cl)c3)c21,0%,0%,0%,0%,0%,0%,0%,0%,2%,0%,0%,0%,0%,0%,0%,0%,13%,0%,0%,0%
COc1cc(Nc2nccc(N3CCC(NC(=O)c4cccc(NC(C)=O)c4)C3)n2)cc(OC)c1OC (stereo not drawn) [GSK1379754],3%,22%,26%,0%,1%,0%,10%,9%,0%,0%,0%,12%,10%,32%,57%,0%,25%,0%,61%,0%
Cl.Nc1ncnc2occ(-c3ccc(NC(=O)Nc4cc(C(F)(F)F)ccc4F)cc3)c12 [SB-707548],25%,27%,67%,77%,0%,39%,81%,2%,9%,19%,0%,0%,0%,98%,0%,0%,30%,4%,50%,40%
